# Bioassay records deposited in PubChem by NMMLSC.
# Rab7 wt modul: modulators of GTP binding to dog Rab7 wildtype GTPase. GTP binding activity (percent of control), % at 10 µM. GST-Rab7 beads, fluorescent GTP binding, flow cytometry; actives lie on both sides; untreated = 100%, excess cold GTP = 0%. hit rate 0.055% among 190,000. AID 758;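 active = fluorescent GTP binding to Rab7 beads changed by at least 20 points from the 100% baseline, either direction, mostly lower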;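 also: median green fluorescence of bound Bodipy-FL-GTP per Rab7 bead population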
# HRas wt GTP: human HRas wildtype GTP binding, change in either direction; P01112; hit rate 0.14% among 190,000; GST-Ras wt beads, Bodipy-FL-GTP binding, flow cytometry; actives lie on both sides; AID 759; GTP binding activity, % at 10 µM;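 active = GTP binding activity at least 20% away from the 100% baseline, either lowered as inhibitor or raised as activator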;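 also: 0% = unlabeled GTP competition control and 100% = no-compound control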
# Target sequence (P01112 whole entry, looked up): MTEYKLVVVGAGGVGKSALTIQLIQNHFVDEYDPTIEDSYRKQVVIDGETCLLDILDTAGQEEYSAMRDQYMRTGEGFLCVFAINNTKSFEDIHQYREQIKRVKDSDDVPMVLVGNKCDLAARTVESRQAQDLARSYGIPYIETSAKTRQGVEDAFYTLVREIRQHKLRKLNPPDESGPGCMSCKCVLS
# Rac1 wt modul: modulators of human Rac1 wildtype GTP binding; P63000; GST-Rac1 beads, fluorescent GTP binding, flow cytometry; actives lie on both sides; 0 = cold GTP competed, 100 = untreated; GTP binding activity (% of control), % at 10 µM; hit rate 0.27% among 190,000; AID 757;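 active = GTP binding activity at least 20 points away from the 100% control level, either lower or higher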
# Cdc42 wt GTP: changes GTP binding to wildtype human Cdc42. P60953. GST-Cdc42 beads, Bodipy-GTP binding, flow cytometry; actives lie on both sides. percent activity (GTP binding), % at 10 µM. hit rate 0.2% among 190,000;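 active = percent activity GTP binding at least 20 points away from the 100% baseline, either down as inhibitor or up as activator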;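 also: median bead fluorescence of bound Bodipy-FL-GTP at 100 nM; 0% = excess unlabeled GTP control and 100% = no compound control; below 100% means less GTP binding so inhibitor and above means activator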
# Target sequence (P60953 whole entry, looked up): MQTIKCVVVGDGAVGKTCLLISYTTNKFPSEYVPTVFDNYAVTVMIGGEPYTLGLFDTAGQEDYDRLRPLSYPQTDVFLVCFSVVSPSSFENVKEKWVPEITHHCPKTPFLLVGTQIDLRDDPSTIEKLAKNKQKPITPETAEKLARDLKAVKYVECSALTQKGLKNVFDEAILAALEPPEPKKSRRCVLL
# Rac1 mut GTP: modulators of GTP binding to human Rac1 activated mutant; hit rate 0.11% among 190,000; GST-Rac1 activated beads, fluorescent GTP binding, flow cytometry; actives lie on both sides; 100% means binding = to untreated wells; percent activity (GTP binding), % at 10 µM; P63000;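 active = GTP binding at least 20 percentage points away from the 100% baseline, in either direction, so actives lie on both sides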
# Rab2 wt GTP: changes GTP binding to wildtype dog Rab2A, up or down; GST-Rab2 wt beads, Bodipy-GTP binding, flow cytometry; GTP binding activity, % at 10 µM; hit rate 0.19% among 190,000; AID 760;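 active = GTP binding activity at least 20 points away from 100%, either lowered or raised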;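 also: 0% = beads with excess unlabeled GTP and 100% = no-compound control corrected for plate trend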
# Starred values were filed as active, the others as inactive; [ ] = remark or other dose. A selection: hits, their analogues and other compounds. The true share with any hit is near 0.38%.
SMILES,Rab7 wt modul,HRas wt GTP,Rac1 wt modul,Cdc42 wt GTP,Rac1 mut GTP,Rab2 wt GTP
Nc1[nH]n(-c2ccccc2)c(=O)c1N=Nc1ccc2c(c1)OCCO2,96.0,92.0,94.0,90.0,92.0,93.0
COc1ccc2c(C)nc(N/C(N)=N/S(=O)(=O)c3ccc(C)cc3)nc2c1,95.0,88.0,77.0*,84.0,89.0,87.0
O=C(O)c1cc(-c2ccc(/C=C3/SC(=S)N(Cc4ccccc4)C3=O)o2)ccc1Cl,89.0,80.0,74.0*,76.0*,77.0*,78.0*
O=S(=O)(Nc1cc(Sc2ncn[nH]2)c(O)c2ccccc12)c1ccccc1,91.0,92.0,78.0*,95.0,89.0,91.0
OCCNc1ncnc2c1sc1nc(N3CCOCC3)c3c(c12)CCC3,91.0,91.0,94.0,91.0,94.0,86.0
CCOc1ccc(OCc2cccc(C(=O)N/N=C/c3cccnc3)c2)cc1,100.0,96.0,100.0,101.0,98.0,94.0
O=C(O)CCC(=O)N1c2ccccc2NC2=C(C(=O)CC(c3ccc(F)cc3)C2)C1c1ccc([N+](=O)[O-])o1 (stereo not drawn),99.0,96.0,97.0,96.0,94.0,97.0
O=C(Nc1cccc(Cl)c1)N1CCN(c2ncccn2)CC1,108.0,109.0,125.0*[activator],114.0,104.0,111.0
O=C(O)c1ccc(NC(=S)NC2CCCCC2)cc1,102.0,101.0,100.0,100.0,101.0,100.0
CCOC(=O)c1ccccc1NC(=S)N1CCCCC1,98.0,100.0,102.0,100.0,100.0,98.0
C=CCSC1=N/C(=C\c2ccc(C(=O)O)cc2)C(=O)S1,104.0,96.0,99.0,95.0,94.0,97.0
Cc1nc2cccc(C)n2c(=O)c1Cl,105.0,109.0,120.0*[activator],113.0,101.0,110.0
CCOC(=O)c1sc2nc(C3CC3)cc(-c3ccc(F)cc3)c2c1N,103.0,98.0,97.0,97.0,95.0,97.0
N#Cc1c(-c2ccccc2Cl)cc(-c2ccccc2)[nH]c1=S,104.0,95.0,93.0,93.0,90.0,96.0
Cc1ccccc1C(=O)N1CCN(c2ccc(NC(=O)c3ccccc3[N+](=O)[O-])cc2)CC1,96.0,95.0,95.0,96.0,95.0,96.0
Cn1c(O)c(C2=c3ccccc3=NC2=O)[nH]c1=S,94.0,87.0,79.0*,90.0,90.0,85.0
COc1cccc(NC(=O)CN2CCN(c3ccc(F)cc3)CC2)c1,98.0,97.0,95.0,96.0,95.0,97.0
CCN=C1S/C(=C\c2cn(CC)c3ccccc23)C(=O)N1CC,103.0,102.0,103.0,100.0,100.0,102.0
O=C(COc1ccccc1[N+](=O)[O-])Nc1cc(Cl)ccc1C(=O)O,92.0,85.0,87.0,80.0,79.0*,83.0
O=C1C2C(c3ccccc3)(C(=O)N1c1ccc(Cl)cc1)C2(c1ccccc1)c1ccccc1 (stereo not drawn),100.0,100.0,104.0,102.0,102.0,100.0
Cc1cc(C)c2c(n1)sc1c(O)cc(=O)[nH]c12,100.0,100.0,107.0,104.0,102.0,103.0
N#CC(C#N)=Cc1ccc(OCC(=O)N2CCOCC2)cc1,106.0,97.0,101.0,95.0,95.0,98.0
O=C(CCc1nnc(-c2ccc3c(c2)OCO3)o1)N1CCC(c2ccc(F)cc2)C1 (stereo not drawn),96.0,87.0,88.0,81.0,79.0*,82.0
COc1cc2c(cc1OC)-c1cc(NC3CCCCCCC3)nc(=O)n1CC2,91.0,77.0*,89.0,77.0*,88.0,80.0
O=C(O)c1ccc(Nc2nc(-c3cc4ccccc4oc3=O)cs2)cc1O,94.0,87.0,79.0*,84.0,88.0,87.0
CC(C)Cc1csc(NC(=O)c2ccccc2Cl)c1C(=O)O,85.0,81.0,79.0*,78.0*,82.0,80.0
CCOC(=O)c1c(CSc2ccccc2)n(C)c2cc(Br)c(OCC(O)CNC(CO)(CO)CO)cc12 (stereo not drawn),104.0,113.0,120.0*[activator],113.0,113.0,107.0
Cc1csc(NC(=O)C2CCCCC2C(=O)O)n1 (stereo not drawn),100.0,98.0,102.0,100.0,99.0,99.0
